Assay results reported in PubChem BioAssay (Tox21).
A number with no mark means an inactive call. Results filed as inconclusive are left out. Entries that show only a call come without a potency. Active and inactive are the calls of the source. Unless noted, calls come from the whole dose curve; as a rule, active = well fitted curve in the direction sought with a large enough effect in the repeat runs; inconclusive = weak or mixed curves; inactive = no such curve, though single readings can be large; an effect the other way counts as inactive or inconclusive.

Legend:
[1] = Human pregnane X receptor (PXR) small molecule agonists, qHTS cell viability counter screen (AID 1346977); note: nearly all actives have a fitted effect of over 50% in size
Procedure, shortened: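 PXR-Luc HepG2 cells (2,000/well, 5% charcoal-stripped FBS) preincubated 5 hr, then exposed to compounds 24 hr at 37 C. Viability read in the same wells by CellTiter-Fluor fluorescence, reagent added at 23 hr, 1 hr incubation.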

[2] = Caspase-3/7 induction in HepG2 cells by small molecules, qHTS assay (AID 1346978); note: nearly all actives have a fitted effect of over 15% in size
Procedure, shortened: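 Wild-type HepG2 cells (2,000/well) were settled 5 h at 37 C, 5% CO2, then exposed to compounds in DMSO for 17 h. Caspase-3/7 activity was read by luminescence 30 min after adding Caspase-Glo 3/7 reagent at room temperature.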

[3] = Caspase-3/7 induction in CHO-K1 cells by small molecules, qHTS assay (AID 1346980); note: nearly all actives have a fitted effect of over 15% in size
Procedure, shortened: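 Wild-type cells were seeded at 1,500 per well and settled 5 hr at 37 C, 5% CO2, then exposed to DMSO-dissolved compounds for 17 hr. Caspase-Glo 3/7 reagent was added, and luminescence was read after 30min at room temperature.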

[4] = Caspase-3/7 induction in HepG2 cells by small molecules, qHTS cell viability counter screen (AID 1346981); note: series mostly up to about 92 µM; nearly all actives have a fitted effect of over 30% in size
Procedure, shortened: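 Treatment of HepG2 cells with DMSO-delivered compounds ran 16 hr at 37 C following a 5-hr pre-incubation of 2,000 cells/well. CellTiter-Fluor fluorescence, read after 1 hr, served as the viability measure in a qHTS format.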

[5] = molecular target: Nuclear receptor subfamily 1 group I member 2 (Homo sapiens) (UniProt O75469); test: Human pregnane X receptor (PXR) small molecule agonists, qHTS assay (AID 1346982); note: nearly all actives have a fitted effect of over 35% in size
Procedure, shortened: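 Stable HepG2 line reporting PXR-mediated CYP3A4 expression via luciferase. Treatment: 24 hr with compounds in DMSO at 37 C. Detection: ONE-Glo luminescence.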

[6] = molecular target: Acetylcholinesterase (Homo sapiens) (UniProt P22303); test: Acetylcholinesterase (AChE) small molecule antagonists: colormetric cell-based qHTS assay (AID 1347395; calls by dose curve; note: nearly all actives have a fitted effect of over 30% in size)
Procedure, shortened: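 SH-SY5Y cells attached overnight, exposed to compound 30 min at 37 C, then given DTNB/acetylthiocholine; after 90 min at 37 C, colorimetric thiocholine read gives cellular AChE activity.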

[7] = molecular target: Acetylcholinesterase (Homo sapiens) (UniProt P22303); test: Acetylcholinesterase (AChE) small molecule antagonists: enzyme-based qHTS assay (AID 1347397; calls by dose curve; note: nearly all actives have a fitted effect of over 55% in size); conditions: Potency: AChE enzyme activity inhibition; outcome: AChE enzyme activity inhibition
Procedure, shortened: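 Compound or DMSO vehicle was pin-transferred onto recombinant human AChE (50 mU/mL as dispensed) and left 30 min at room temperature. Acetylthiocholine with DTNB then started the reaction, read colorimetrically 10 min later.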

[8] = molecular target: Acetylcholinesterase (Homo sapiens) (UniProt P22303); test: Acetylcholinesterase (AChE) small molecule antagonists: fluorescence cell-based qHTS assay (AID 1347398; calls by dose curve; note: nearly all actives have a fitted effect of over 50% in size); conditions: Potency: AChE activity; outcome: AChE activity
Procedure, shortened: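 Using neuroblastoma SH-SY5Y cells as the enzyme source, test chemicals are preincubated 30 min at 37 C; AChE-driven acetylthiocholine cleavage is then quantified by thiocholine-dependent Thiolite Green fluorescence after 40 min at room temperature.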

[9] = molecular target: Acetylcholinesterase (Homo sapiens) (UniProt P22303); test: Acetylcholinesterase (AChE) small molecule antagonists: enzyme-based qHTS assay with human liver microsomes (AID 1347399; calls by dose curve; note: nearly all actives have a fitted effect of over 60% in size); conditions: Potency: qHTS inhibition; outcome: qHTS inhibition
Procedure, shortened: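 Recombinant human AChE (50 mU/mL in the enzyme mix) and human liver microsomes (0.25 mg/mL final) were preincubated with compound and NADPH (0.25 mg/mL final) for 30 min at 37 C. Acetylthiocholine/DTNB was then added; thiocholine was read colorimetrically after 10 min at room temperature.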

[10] = molecular target: Cytochrome P450 2D6 (Homo sapiens) (UniProt P10635); test: Cytochrome P450 Family 2 Subfamily D Member 6 (CYP2D6) small molecule antagonists: luciferase reporter qHTS assay (AID 1671196); note: nearly all actives have a fitted effect of over 50% in size; note: potency is the fitted concentration of half-maximal effect
Procedure, shortened: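 Chemicals tested for interference with CYP2D6 activity; proluciferin substrate, NADPH regeneration, 1 h at room temperature, luminescent detection.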

[11] = molecular target: Cytochrome P450 2C19 (Homo sapiens) (UniProt P33261); test: Cytochrome P450 Family 2 Subfamily C Member 19 (CYP2C19) small molecule antagonists: luciferase reporter qHTS assay (AID 1671197); note: nearly all actives have a fitted effect of over 65% in size; note: potency is the fitted concentration of half-maximal effect
Procedure, shortened: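 CYP2C19 P450-Glo, 1536-well qHTS. Cpd + enzyme/proluciferin substrate 10 min RT; + NADPH regen, 37C 1 h; stop with luciferin detection reagent, 20 min RT, luminescence (RLU). Pos ctrl ketoconazole.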

[12] = molecular target: Cytochrome P450 1A2 (Homo sapiens) (UniProt P05177); test: Cytochrome P450 Family 1 Subfamily A Member 2 (CYP1A2) small molecule antagonists: luciferase reporter qHTS assay (AID 1671199); note: nearly all actives have a fitted effect of over 50% in size; note: potency is the fitted concentration of half-maximal effect
Procedure, shortened: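 Read-out is luminescence from luciferin detection reagent (20 min) proportional to CYP1A2 activity; compounds in DMSO preincubated 10 min with enzyme and proluciferin substrate, then NADPH regeneration solution, 1 h, room temperature.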

[13] = molecular target: Voltage-gated inwardly rectifying potassium channel KCNH2 (Homo sapiens) (UniProt Q12809); test: Human Ether-a-go-go-Related Gene (hERG) channel small molecule antagonists: fluorescence cell-based qHTS assay (AID 1671200)
Procedure, shortened: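 hERG-U2OS cells plated overnight at 37 C, loaded with FluxOR II dye 1 h at RT in dark; after 10 min, thallium stimulus added. Fluorescence (480/540 nm) read kinetically for 2 min at 1 s intervals.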

[14] = Caspase-3/7 induction in CHO-K1 cells by small molecules, qHTS cell viability counter screen (AID 1346979); note: nearly all actives have a fitted effect of over 35% in size
Procedure, shortened: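 Wild-type CHO-K1 cells (1,500/well) treated with compound after 5 h plating; after 16 h at 37C, viability read as CellTiter-Fluor fluorescence following 1 h reagent incubation, in the same wells as the caspase read.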

[15] = molecular target: Nuclear receptor subfamily 1 group I member 2 (Rattus norvegicus) (UniProt Q9R1A7); test: Rat pregnane X receptor (rPXR) activation by small molecules, qHTS assay (AID 1346983); conditions: rPXR luciferase reporter cells, One-Glo luminescence, 24 h; stronger effect = higher value; note: nearly all actives have a fitted effect of over 20% in size
Procedure, shortened: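 Cell-based rPXR luciferase reporter assay, 2,000 cells per well, rested 5hr at 37 C before compound addition in DMSO, then 24 hr at 37 C. One-Glo reagent was added and luminescence read after 30 min at room temperature.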

[16] = molecular target: Cytochrome P450 2C9 (Homo sapiens) (UniProt P11712); test: Cytochrome P450 Family 2 Subfamily C Member 9 (CYP2C9) small molecule antagonists: luciferase reporter qHTS assay (AID 1671198)
Procedure, shortened: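 CYP2C9 activity was measured with a P450-Glo proluciferin substrate. Enzyme–substrate mix was held with compound for 10 min at room temperature, then NADPH regeneration solution was added for 1 h at 37C. Luciferin product was read as luminescence.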

[17] = molecular target: Cytochrome P450 3A4 (Homo sapiens) (UniProt P08684); test: Cytochrome P450 Family 3 Subfamily A Member 4 (CYP3A4) small molecule antagonists: luciferase reporter qHTS assay (AID 1671201)
Procedure, shortened: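 P450-Glo CYP3A4 luminescent assay: compounds preincubated 10 min at room temperature with enzyme and proluciferin substrate, NADPH regeneration added, 1 h room-temperature reaction, stopped with luciferin detection reagent; luminescence read after 20 min. Ketoconazole positive control.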

Cytochrome P450 1A2 (Homo sapiens), sequence (P05177 whole entry, looked up): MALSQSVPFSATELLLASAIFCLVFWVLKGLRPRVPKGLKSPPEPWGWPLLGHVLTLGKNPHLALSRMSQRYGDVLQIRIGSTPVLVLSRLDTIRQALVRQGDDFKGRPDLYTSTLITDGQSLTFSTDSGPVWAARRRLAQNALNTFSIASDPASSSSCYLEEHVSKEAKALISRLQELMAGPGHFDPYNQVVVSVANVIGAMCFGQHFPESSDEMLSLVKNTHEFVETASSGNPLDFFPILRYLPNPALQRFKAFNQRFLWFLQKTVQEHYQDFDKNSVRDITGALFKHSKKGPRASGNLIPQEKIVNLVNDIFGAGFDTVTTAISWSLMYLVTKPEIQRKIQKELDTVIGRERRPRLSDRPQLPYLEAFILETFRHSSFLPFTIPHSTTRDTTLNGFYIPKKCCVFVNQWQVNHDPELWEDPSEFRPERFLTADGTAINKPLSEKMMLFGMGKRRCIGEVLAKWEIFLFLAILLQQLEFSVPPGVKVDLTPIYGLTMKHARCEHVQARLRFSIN
Cytochrome P450 2C19 (Homo sapiens), sequence (P33261 whole entry, looked up): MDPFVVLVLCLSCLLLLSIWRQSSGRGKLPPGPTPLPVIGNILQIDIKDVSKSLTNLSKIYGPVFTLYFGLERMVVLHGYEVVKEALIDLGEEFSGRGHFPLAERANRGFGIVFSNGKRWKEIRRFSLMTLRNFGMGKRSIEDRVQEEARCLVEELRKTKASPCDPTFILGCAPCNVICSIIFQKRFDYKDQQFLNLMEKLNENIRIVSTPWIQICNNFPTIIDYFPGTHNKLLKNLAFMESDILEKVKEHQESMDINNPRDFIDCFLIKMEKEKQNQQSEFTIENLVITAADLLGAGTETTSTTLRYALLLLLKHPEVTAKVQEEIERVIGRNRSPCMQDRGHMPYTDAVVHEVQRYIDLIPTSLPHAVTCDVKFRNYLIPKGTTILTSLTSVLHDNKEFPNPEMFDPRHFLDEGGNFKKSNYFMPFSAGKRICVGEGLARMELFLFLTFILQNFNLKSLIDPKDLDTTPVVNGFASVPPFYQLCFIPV
Voltage-gated inwardly rectifying potassium channel KCNH2 (Homo sapiens), sequence (Q12809 whole entry, looked up): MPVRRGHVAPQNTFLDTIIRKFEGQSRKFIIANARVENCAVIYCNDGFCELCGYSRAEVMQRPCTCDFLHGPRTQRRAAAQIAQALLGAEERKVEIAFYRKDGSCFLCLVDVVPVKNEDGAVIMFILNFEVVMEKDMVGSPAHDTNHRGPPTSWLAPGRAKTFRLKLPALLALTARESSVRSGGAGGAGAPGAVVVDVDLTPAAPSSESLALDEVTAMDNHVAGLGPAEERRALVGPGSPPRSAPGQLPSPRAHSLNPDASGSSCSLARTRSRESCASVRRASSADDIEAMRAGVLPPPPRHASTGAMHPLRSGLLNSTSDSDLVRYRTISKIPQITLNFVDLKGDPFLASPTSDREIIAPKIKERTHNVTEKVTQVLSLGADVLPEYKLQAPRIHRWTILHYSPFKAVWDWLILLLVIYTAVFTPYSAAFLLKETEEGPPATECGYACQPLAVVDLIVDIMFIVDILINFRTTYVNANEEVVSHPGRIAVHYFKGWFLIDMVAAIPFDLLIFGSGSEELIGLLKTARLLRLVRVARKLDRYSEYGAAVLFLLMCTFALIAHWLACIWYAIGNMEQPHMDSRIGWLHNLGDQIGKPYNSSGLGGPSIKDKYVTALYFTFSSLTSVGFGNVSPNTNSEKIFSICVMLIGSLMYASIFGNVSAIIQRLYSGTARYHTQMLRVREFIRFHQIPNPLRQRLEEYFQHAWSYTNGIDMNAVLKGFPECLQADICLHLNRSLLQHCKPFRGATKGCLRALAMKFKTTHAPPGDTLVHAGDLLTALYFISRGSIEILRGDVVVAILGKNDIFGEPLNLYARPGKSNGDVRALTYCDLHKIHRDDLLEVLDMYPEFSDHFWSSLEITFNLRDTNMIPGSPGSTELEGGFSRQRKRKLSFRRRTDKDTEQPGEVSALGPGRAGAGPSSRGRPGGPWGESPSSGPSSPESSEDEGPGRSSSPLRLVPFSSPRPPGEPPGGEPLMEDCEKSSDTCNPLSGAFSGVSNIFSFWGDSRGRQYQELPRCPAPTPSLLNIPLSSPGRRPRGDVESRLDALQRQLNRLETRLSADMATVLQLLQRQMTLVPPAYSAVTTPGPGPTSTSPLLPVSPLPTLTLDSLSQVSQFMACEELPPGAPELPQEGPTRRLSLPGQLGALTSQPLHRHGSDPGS
Acetylcholinesterase (Homo sapiens), sequence (P22303 whole entry, looked up): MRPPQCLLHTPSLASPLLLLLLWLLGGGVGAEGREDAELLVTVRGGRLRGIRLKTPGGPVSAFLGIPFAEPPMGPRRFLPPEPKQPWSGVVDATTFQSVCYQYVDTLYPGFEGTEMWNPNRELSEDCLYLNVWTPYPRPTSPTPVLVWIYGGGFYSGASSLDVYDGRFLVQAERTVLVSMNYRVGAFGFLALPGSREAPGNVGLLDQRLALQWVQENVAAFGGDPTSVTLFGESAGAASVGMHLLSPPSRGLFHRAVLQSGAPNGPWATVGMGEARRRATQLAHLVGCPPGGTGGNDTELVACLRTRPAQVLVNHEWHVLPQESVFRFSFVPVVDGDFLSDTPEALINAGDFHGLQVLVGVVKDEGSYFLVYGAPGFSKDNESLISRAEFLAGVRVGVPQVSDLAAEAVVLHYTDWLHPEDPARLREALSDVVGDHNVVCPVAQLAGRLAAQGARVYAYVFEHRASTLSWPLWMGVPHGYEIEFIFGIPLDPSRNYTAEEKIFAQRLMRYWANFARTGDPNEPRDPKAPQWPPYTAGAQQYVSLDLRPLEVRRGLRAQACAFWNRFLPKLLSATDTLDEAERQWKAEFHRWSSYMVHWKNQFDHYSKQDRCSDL
Nuclear receptor subfamily 1 group I member 2 (Homo sapiens), sequence (O75469 whole entry, looked up): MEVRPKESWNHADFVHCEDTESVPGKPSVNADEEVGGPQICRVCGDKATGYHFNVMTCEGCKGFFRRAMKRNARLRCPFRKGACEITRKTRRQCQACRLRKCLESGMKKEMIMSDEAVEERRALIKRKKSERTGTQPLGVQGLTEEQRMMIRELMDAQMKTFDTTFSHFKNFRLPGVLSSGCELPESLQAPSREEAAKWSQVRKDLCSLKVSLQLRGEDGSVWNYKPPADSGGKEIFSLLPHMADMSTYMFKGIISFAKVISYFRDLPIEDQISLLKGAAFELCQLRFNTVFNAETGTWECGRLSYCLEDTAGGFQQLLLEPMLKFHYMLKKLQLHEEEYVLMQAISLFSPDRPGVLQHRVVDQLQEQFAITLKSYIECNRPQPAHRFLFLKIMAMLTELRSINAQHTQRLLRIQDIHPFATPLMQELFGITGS
Cytochrome P450 2D6 (Homo sapiens), sequence (P10635 whole entry, looked up): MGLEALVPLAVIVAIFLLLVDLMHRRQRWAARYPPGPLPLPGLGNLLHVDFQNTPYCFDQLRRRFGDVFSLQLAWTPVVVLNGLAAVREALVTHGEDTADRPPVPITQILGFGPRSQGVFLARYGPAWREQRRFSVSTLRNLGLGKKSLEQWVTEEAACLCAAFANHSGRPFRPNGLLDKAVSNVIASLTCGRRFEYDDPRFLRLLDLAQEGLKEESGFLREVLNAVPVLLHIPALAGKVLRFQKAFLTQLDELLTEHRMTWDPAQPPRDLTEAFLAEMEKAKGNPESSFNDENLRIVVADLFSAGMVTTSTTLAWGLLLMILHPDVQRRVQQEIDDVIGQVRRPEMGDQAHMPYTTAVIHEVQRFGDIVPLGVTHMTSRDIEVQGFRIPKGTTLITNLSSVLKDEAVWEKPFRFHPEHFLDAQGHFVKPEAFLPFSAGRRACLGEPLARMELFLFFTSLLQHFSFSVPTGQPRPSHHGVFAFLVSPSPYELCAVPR
Cytochrome P450 2C9 (Homo sapiens), sequence (P11712 whole entry, looked up): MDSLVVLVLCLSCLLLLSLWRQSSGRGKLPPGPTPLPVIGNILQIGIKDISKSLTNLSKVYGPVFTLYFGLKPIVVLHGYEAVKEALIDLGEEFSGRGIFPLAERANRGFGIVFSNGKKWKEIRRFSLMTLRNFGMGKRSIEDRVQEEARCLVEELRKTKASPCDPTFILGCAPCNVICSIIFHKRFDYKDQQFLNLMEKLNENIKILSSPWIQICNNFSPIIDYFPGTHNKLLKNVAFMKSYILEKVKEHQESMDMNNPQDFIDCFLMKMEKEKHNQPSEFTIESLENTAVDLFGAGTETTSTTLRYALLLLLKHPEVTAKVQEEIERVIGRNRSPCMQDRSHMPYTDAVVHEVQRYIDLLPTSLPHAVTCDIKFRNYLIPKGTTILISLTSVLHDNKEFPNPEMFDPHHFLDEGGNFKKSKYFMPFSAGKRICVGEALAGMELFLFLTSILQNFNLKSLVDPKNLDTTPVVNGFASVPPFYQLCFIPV
Cytochrome P450 3A4 (Homo sapiens), sequence (P08684 whole entry, looked up): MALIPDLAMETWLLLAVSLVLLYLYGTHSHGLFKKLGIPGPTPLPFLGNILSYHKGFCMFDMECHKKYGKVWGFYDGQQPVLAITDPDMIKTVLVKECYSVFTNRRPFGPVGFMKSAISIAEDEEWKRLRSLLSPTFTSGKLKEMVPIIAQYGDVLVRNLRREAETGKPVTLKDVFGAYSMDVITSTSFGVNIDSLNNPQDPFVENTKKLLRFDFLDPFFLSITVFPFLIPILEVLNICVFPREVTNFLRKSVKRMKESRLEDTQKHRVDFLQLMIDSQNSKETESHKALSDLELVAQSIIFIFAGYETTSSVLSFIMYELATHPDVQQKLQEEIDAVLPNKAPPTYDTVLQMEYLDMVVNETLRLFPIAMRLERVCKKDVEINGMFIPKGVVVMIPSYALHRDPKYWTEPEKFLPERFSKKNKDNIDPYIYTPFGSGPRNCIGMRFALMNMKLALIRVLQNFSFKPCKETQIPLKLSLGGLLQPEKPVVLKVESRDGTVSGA

C[C@H](N)C(=O)c1ccccc1
Potency [1]: inactive
outcome [2]: inactive
outcome [3]: inactive
Potency [4]: inactive
Potency [5]: inactive
Potency [6]: inactive
Potency [7]: inactive
Potency [8]: inactive
Potency [9]: inactive
Potency [10]: 42.2 µM (active)
Potency [11]: 47.3 µM (active)
Potency [12]: 53.1 µM (active)
Potency [13]: inactive

C=CCN1CC[C@]23CCCC[C@H]2[C@H]1Cc1ccc(O)cc13
Potency [1]: inactive
outcome [2]: inactive
Potency [14]: inactive
Potency [4]: inactive
max activation [15]: -1.31%
Potency [16]: inactive
Potency [12]: inactive
Potency [13]: inactive

N=C(N)[Se]
Potency [1]: inactive
outcome [2]: inactive
outcome [3]: inactive
Potency [4]: inactive
Potency [5]: inactive
Potency [6]: inactive
Potency [7]: inactive
Potency [8]: inactive
Potency [9]: inactive
Potency [10]: inactive
Potency [11]: inactive
Potency [16]: inactive
Potency [12]: inactive
Potency [13]: inactive

CCC1(CC)C(=O)C=CNC1=O
Potency [1]: inactive
outcome [2]: inactive
Potency [14]: inactive
Potency [4]: inactive
Potency [5]: inactive
Potency [6]: inactive
Potency [7]: inactive
Potency [8]: inactive
Potency [9]: inactive
Potency [12]: 15.5 µM (active)
Potency [13]: inactive
Potency [17]: inactive

CCC(=O)OC1(c2ccccc2)CCN(C)CC1
Potency [1]: inactive
outcome [2]: inactive
Potency [14]: inactive
Potency [4]: inactive
Potency [5]: inactive
Potency [11]: inactive
Potency [12]: inactive
Potency [13]: inactive
